From PubChem BioAssay (NCATS)
Values without a mark were called inactive. Records with an inconclusive call do not appear. A call without a number means that no potency is given here. Activity calls are given as the source filed them. Unless noted, calls come from the whole dose curve; as a rule, active = well fitted cell-killing curve with a large enough effect; inconclusive = small, poorly fitted or top-dose-only effect; inactive = flat fitted curve, though single readings scatter.

Key:
[1] = Cell Viability - LYMP2-020 (AID 986);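 note: series mostly up to about 92 µM; cells exposed to compound for 24 h at 37 °C; nearly all actives have a fitted effect of over 55% in size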
Procedure, shortened: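 Acute cytotoxicity in a human lymphoblastoid line is scored as a concentration-dependent fall in cellular ATP after 24 hr at 37 C in complete medium. The positive control is tetraoctylammonium bromide, and potency is given as Hill-fit AC50.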

[2] = Cell Viability - LYMP2-024 (AID 988);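 note: cells exposed to compound for 24 hr at 37 °C; nearly all actives have a fitted effect of over 60% in size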; note: potency is the fitted concentration of half-maximal effect
Procedure, shortened: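 Acute toxicity is measured as concentration-dependent loss of intracellular ATP in a human lymphoblastoid line treated 24 hours at 37 C. Luciferase luminescence quantifies ATP; AC50 values come from standard Hill-equation modelling.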

[3] = Cell Viability - LYMP2-026 (AID 989);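 note: cells exposed to compound for 24 h at 37 °C; nearly all actives have a fitted effect of over 50% in size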
Procedure, shortened: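 Concentration-dependent loss of intracellular ATP in human lymphoblastoid cells after 24 hr at 37 C, quantified by luciferase luminescence. AC50 derived from standard Hill equation.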

[4] = Cell Viability - LYMP1-002 - Assay at 24 hr (AID 993)
Procedure, shortened: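 qHTS, LYMP1-002 lymphoblastoid, 24 h cpd, 37 C, CellTiter-Glo ATP luminescence; AC50 via Hill eq.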

[5] = Cell Viability - LYMP1-002 - Assay at 40 hr (AID 994); note: nearly all actives have a fitted effect of over 60% in size
Procedure, shortened: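 Viability in the human lymphoblastoid line was measured as intracellular ATP via CellTiter-Glo after 40 hr compound exposure. Tetraoctylammonium bromide served as positive control.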

[6] = qHTS Assay for Identification of Small Molecule Inducers of Hypoxia Response (AID 2120; active = well fitted curve in the direction sought with a large enough effect in the signal ratio, with a control signal flat, not every such curve was filed as active; the % refers to the signal ratio)
Procedure, shortened: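 Induction of beta-lactamase reporter activity was measured in CellSensor HRE-bla ME-180 cells after 17 h compound treatment at 37 degrees C, using CCF4 substrate and the 460nm/530nm emission ratio to derive AC50 values.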

[7] = biological target: Estrogen receptor (Homo sapiens) (UniProt P03372); test: qHTS assay for small molecule antagonists of estrogen receptor alpha signaling (AID 588513; active = well fitted curve in the direction sought with a large enough effect in the signal ratio, with a control signal flat, not every such curve was filed as active; the % refers to the signal ratio)
Procedure, shortened: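 Antagonist-mode qHTS in ER-alpha-UAS-bla HEK 293 cells: compound titration, 0.5nM estradiol for 18 h, CCF4 fluorescence, Hill-derived IC50.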

[8] = biological target: Estrogen receptor (Homo sapiens) (UniProt P03372); test: qHTS assay for small molecule agonists of estrogen receptor alpha signaling (AID 588514; calls by dose curve; note: nearly all actives have a fitted effect of over 70% in size)
Procedure, shortened: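 Reporter-gene assay. […] controls beta-lactamase in HEK 293 GripTite cells; after 18 hrs with compound, CCF4 substrate is added for 2 hrs and fluorescence is read.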

[9] = Cell Viability - LYMP2-022 (AID 987);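 note: cells exposed to compound for 24 hr; nearly all actives have a fitted effect of over 55% in size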
Procedure, shortened: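 Acute toxicity in a human lymphoblastoid line is scored as decreased intracellular ATP after 24 hr compound treatment at 37 C. ATP is measured by CellTiter-Glo luminescence; curves are fitted with the Hill equation to give AC50.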

[10] = biological target: Androgen receptor (Homo sapiens) (UniProt P10275); test: qHTS assay for small molecule agonists of androgen receptor signaling (AID 588515; active = well fitted curve in the direction sought with a large enough effect in the signal ratio, with a control signal flat; the % refers to the signal ratio); details: AR-UAS-bla HEK293, beta-lactamase ratio, agonist 16 h; hits give high values
Procedure, shortened: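 EC50 and efficacy came from Hill fits of titrations (up to 92 uM) normalized to 30 nM R1881 as 100% and DMSO as 0%. Compound exposure was 16 h at 37 C on AR-UAS-bla HEK293 cells, with a 405/460/530 nm CCF4 fluorescence read.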

Sequence of Estrogen receptor (Homo sapiens) (P03372 whole entry, looked up): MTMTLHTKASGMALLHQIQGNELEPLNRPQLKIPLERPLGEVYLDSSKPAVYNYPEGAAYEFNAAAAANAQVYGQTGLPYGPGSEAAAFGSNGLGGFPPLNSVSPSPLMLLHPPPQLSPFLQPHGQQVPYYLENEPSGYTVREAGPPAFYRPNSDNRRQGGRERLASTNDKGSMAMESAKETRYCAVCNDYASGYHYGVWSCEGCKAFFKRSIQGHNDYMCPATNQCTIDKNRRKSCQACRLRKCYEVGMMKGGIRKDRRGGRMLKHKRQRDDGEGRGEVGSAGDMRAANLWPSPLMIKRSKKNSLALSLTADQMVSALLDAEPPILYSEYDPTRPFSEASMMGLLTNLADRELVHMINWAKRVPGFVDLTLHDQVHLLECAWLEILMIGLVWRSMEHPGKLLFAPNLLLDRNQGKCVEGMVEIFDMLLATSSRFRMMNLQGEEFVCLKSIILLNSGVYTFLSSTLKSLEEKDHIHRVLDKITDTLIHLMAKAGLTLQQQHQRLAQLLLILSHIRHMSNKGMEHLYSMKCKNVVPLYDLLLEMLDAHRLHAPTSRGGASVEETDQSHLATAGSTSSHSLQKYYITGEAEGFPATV
Sequence of Androgen receptor (Homo sapiens) (P10275 whole entry, looked up): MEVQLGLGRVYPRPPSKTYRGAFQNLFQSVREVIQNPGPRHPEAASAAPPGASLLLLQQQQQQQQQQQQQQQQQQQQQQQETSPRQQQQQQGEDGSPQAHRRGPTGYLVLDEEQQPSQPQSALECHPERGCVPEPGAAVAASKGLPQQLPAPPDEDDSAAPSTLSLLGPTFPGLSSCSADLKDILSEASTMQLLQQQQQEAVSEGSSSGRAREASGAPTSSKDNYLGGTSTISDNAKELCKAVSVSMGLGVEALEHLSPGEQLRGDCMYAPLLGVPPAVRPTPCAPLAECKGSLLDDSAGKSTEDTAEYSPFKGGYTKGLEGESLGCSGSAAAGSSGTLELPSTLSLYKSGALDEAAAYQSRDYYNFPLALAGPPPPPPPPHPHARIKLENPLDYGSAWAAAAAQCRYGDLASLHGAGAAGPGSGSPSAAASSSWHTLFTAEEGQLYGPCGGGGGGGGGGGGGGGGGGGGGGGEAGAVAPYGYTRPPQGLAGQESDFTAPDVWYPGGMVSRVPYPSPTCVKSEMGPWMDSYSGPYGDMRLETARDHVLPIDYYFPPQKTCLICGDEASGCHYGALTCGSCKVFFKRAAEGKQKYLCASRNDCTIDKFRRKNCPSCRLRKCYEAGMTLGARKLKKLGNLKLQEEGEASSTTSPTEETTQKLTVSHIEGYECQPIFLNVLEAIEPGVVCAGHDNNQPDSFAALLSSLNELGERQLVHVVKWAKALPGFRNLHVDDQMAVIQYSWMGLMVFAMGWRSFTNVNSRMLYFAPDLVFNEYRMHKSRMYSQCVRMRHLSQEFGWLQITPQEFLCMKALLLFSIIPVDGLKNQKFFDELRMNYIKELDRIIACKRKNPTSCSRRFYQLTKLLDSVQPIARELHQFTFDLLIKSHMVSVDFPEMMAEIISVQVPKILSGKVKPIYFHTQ

SMILES | Potency [1] | Potency [2] | outcome [3] | Potency [4] | Potency [5] | outcome [6] | outcome [7] | Potency [8] | Potency [9] | activation [10]
Cc1ccco1 | inactive | inactive | inactive | inactive | inactive | inactive | inactive | inactive |  | 
O=C(O)CNC(=O)c1ccc(CO)o1 | inactive | inactive |  | inactive | inactive | inactive | inactive | inactive |  | 
CCCCCCC=O | inactive | inactive | inactive | inactive | inactive | inactive | inactive | inactive |  | 
CCOC(C)(C)C | inactive | inactive | inactive | inactive | inactive | inactive | inactive |  | inactive | 
Cc1ccc2nc(-c3ccc(N)cc3)sc2c1S(=O)(=O)O | inactive | inactive | inactive | inactive | inactive | inactive | inactive |  | inactive | 
CO[Si](CCCNCCC[Si](OC)(OC)OC)(OC)OC | inactive | inactive | inactive | inactive | inactive | inactive | inactive | inactive |  | 
CC(=O)Nc1ccc(C)cc1 | inactive | inactive |  | inactive | inactive | inactive | inactive | inactive | inactive | 
CCCCCCCN | inactive | inactive |  | inactive | inactive | inactive | inactive | inactive | inactive | 
O=Nc1ccc(NO)cc1 |  | 39.8 µM (active) |  | inactive |  | inactive | inactive |  |  | 
Nc1cc([N+](=O)[O-])ccc1C(=O)O | inactive | inactive |  | inactive | inactive | inactive | inactive | inactive |  | 
C=CCCCC | inactive | inactive |  | inactive | inactive | inactive | inactive | inactive | inactive | 
Cc1ccccc1C#N | inactive | inactive | inactive | inactive |  | inactive | inactive | inactive |  | 
C=Cc1ccc(C=C)cc1 | inactive | inactive | inactive | inactive | inactive | inactive |  | inactive | inactive | 
Cc1cccc2sc(N)nc12 | inactive | inactive | inactive | inactive | inactive | inactive | inactive |  | inactive | 
CCOCC(=O)O | inactive | inactive | inactive | inactive | inactive | inactive | inactive | inactive |  | 
CN(C)CCCCl | inactive | inactive |  | inactive | inactive | inactive | inactive | inactive | inactive | 
CC(C)=CCC/C(C)=C/C=O | inactive | inactive | inactive | inactive | inactive | inactive | inactive | inactive |  | 

SMILES | Potency [1] | Potency [2] | outcome [3] | Potency [4] | Potency [5] | outcome [6] | outcome [7] | Potency [8] | Potency [9] | activation [10]
Cc1nc2ccc(Cl)cc2[nH]1 | inactive | inactive | inactive | inactive | inactive | inactive | inactive | inactive |  | 
ClC/C=C/CCl |  |  | inactive | inactive | inactive | inactive | inactive | inactive |  | 
CC(=O)c1cccc([N+](=O)[O-])c1 | inactive | inactive | inactive | inactive |  | inactive | inactive | inactive |  | 
O=C(O)c1ccccc1C(=O)O | inactive | inactive | inactive | inactive | inactive | inactive |  | inactive | inactive | 
Cc1ccc(C)c(N)c1 | inactive | inactive |  | inactive | inactive | inactive | inactive | inactive | inactive | 
CC(C)Nc1ccccc1 | inactive | inactive |  | inactive | inactive | inactive | inactive | inactive | inactive | 
NC(=O)/N=N/C(N)=O | inactive |  | inactive | inactive | inactive | inactive | inactive | inactive |  | 
O=[N+]([O-])c1ccc(CCO)cc1 |  |  |  | inactive | inactive | inactive | inactive | inactive |  | 
Clc1cc(Cl)cc(Cl)c1 | inactive | inactive | inactive | inactive | inactive | inactive | inactive | inactive |  | 
c1ccc2c(c1)Oc1ccccc1S2 | inactive | inactive | inactive | inactive |  | inactive | inactive | inactive |  | 
[O-]/[N+](=N\O)c1ccccc1 | inactive | inactive | inactive | inactive | inactive | inactive |  | inactive |  | 
CC(=C/C=C/C(C)=C/C=C/C=C(C)/C=C/C=C(C)/C=C/C(=O)O)/C=C/C(=O)O | inactive | inactive | inactive | inactive | inactive | inactive | inactive |  | inactive | 17%
Cc1cc(C(=O)O)ccc1[N+](=O)[O-] | inactive | inactive | inactive | inactive | inactive | inactive | inactive |  |  | 
CCN(CC)c1cccc(O)c1 | inactive | inactive | inactive | inactive |  | inactive | inactive |  | inactive | 
CCCCC(C=O)CC (centres undefined) | inactive | inactive | inactive | inactive | inactive | inactive | inactive | inactive |  | 
CCNc1ccccc1 | inactive | inactive | inactive | inactive | inactive | inactive |  |  | inactive | 1.96%
COCCOC(=O)c1ccccc1C(=O)OCCOC | inactive | inactive | inactive | inactive | inactive | inactive |  |  | inactive | 
